Screening results from PubChem.
PL biosyn Enam: animal cell phospholipid biosynthesis inhibition, Enamine screen; ZR-82 CHO cells, pyrene fatty acid UV survival, CellTiter Blue; peroxisome-deficient CHO-K1 mutant line; plus DGAT-1, DGAT-2 and ACAT inhibitors; calls only at 10 µM; hit rate 0.4% among 20,000; AID 1347385;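 active = cell survival signal 2 SD away from solvent-only control wells, confirmed on one or two retests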;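 also: 3 h compound exposure then viability read about one day after UV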
Numbers without * were called inactive; i = inactive; + = active, no number. The full list was thinned out, with hits kept by preference.

SMILES | PL biosyn Enam
C=CCN1C(=O)C(=O)N(CC(=O)c2cccs2)C1=O | i
CCOC(=O)c1c(C)[nH]c(N=Nc2ccc3c(c2)OCO3)c1C | +
FC(F)(F)c1nc(Oc2ccc3ccncc3c2)c2ccccc2n1 | i
Cc1[nH]c2ccccc2c1N=Nc1ccc2c(c1)OCO2 | +
CCOC(=O)c1c(N)oc(C)c1C(C)=O | i
CN(C)c1ccc(C=Nc2ccc(N=Cc3ccc(N(C)C)cc3)cc2)cc1 | i
CCC(CO)[n+]1c(C)cc(C=C2Sc3ccccc3N2Cc2ccccc2)cc1C (stereo unspecified) | +
CN=c1scc(-c2ccccc2F)n1/N=C/c1ccccc1F | +
FC(F)Oc1ccc(NC(=S)NC2CCCCCCC2)cc1 | +
CC(C)N1C(=O)C2(N=C(N)Nc3nc4ccccc4n32)c2ccccc21 (stereo unspecified) | i
CN(C)C(CNc1ncnc2sccc12)c1cccs1 (stereo unspecified) | i
CN1/C(=C\C=Nc2c(F)c(F)c(F)c(F)c2F)C(C)(C)c2ccccc21 | i
O=C1NC2(Oc3ccccc31)C(=O)Nc1ccccc12 (stereo unspecified) | i
NC(=S)N/N=C/c1c[nH]c2ccccc12 | i
Cc1[nH]c2ccccc2c1N=Nc1cccnc1 | i
c1ccc(-n2nnnc2N2CCCC2c2cccs2)cc1 (stereo unspecified) | i
Cn1c(C(=S)N=P(C2CCCCC2)(N2CCOCC2)N2CCOCC2)ccc1C(=S)N=P(N1CCOCC1)(N1CCOCC1)C(C)(C)C | i
Cn1/c(=N/N=C/c2cn(-c3ccccc3)nc2-c2cc3ccccc3o2)sc2ccccc21 | i
Clc1ccc(NN=C2c3ccccc3-c3ccccc32)cc1 | i
CCN(CC)c1ccc2c(c1)OC(=O)N(c1ccc(Cl)c(Cl)c1)P2(=Nc1ccc([N+](=O)[O-])cc1)N(CC)CC (stereo unspecified) | i
Nc1c(S(=O)(=O)c2cc(Cl)ccc2Cl)c2nc3ccccc3nc2n1CC1CCCO1 (stereo unspecified) | i
Cc1nc(SCc2nc3ccccc3o2)c2c(C)c(C)sc2n1 | i
c1ccc2cc(OCc3nc4ccccc4[nH]3)ccc2c1 | i
CN1/C(=C\P(=NS(=O)(=O)c2ccc(Cl)cc2)(Oc2ccc3ccccc3c2)c2ccccc2)C(C)(C)c2ccccc21 (stereo unspecified) | i
NC(=S)N1N=C2/C(=C/c3cccc([N+](=O)[O-])c3)CCCC2C1c1cccc([N+](=O)[O-])c1 (stereo unspecified) | i
SMILES | PL biosyn Enam
O=C(N=C1N=C2C=CC(I)=CN2Cc2ccccc21)C12CCC(CC1)C2 | i
CCNC(=S)N/N=C(\C)c1cccs1 | i
NC(=O)N/N=C1\CCS(=O)(=O)c2ccc(F)cc21 | i
C=CCN=c1scc(-c2ccc(OC)cc2)n1/N=C/c1cc(OC)c(O)c(OC)c1 | i
Nc1nc(-c2ccccc2)c(N=Nc2ccc3c(c2)OCCO3)s1 | +
O=C(OC1CCCCC1=O)c1ccc(Br)o1 (stereo unspecified) | i
CCOC(=O)c1c(NC(=O)C2CCC2)sc(C)c1C | i
CN1CCN(/N=C/c2ccccc2I)CC1 | i
O=C1Nc2ccc(Br)cc2C1=C(c1nc2ccccc2s1)c1nc2ccccc2s1 | +
COc1ccc(/C=N/n2cnnc2SC)cc1 | i
O=C1C2ON(c3ccccc3)C(c3ccccc3)C2C(=O)N1c1cccc(C(F)(F)F)c1 (stereo unspecified) | i
Clc1cc(CSc2nnc(C3CC3)n2C2CC2)cc2c1OCCO2 | i
Fc1ccc(C2=CC(c3ccc(Cl)cc3)n3nc(C(F)(F)F)nc3N2)cc1 (stereo unspecified) | i
COc1cc(-c2[nH]c3ccccc3c2-c2nc3ccccc3[nH]2)cc(OC)c1OC | i
CN(C)c1ccc(N=Nc2ccccc2Br)cc1 | +
CCOC(=O)c1c(C)[nH]c(C(=O)O)c1C | i
O=C(CSc1nc2sc3c(c2c(=O)[nH]1)CCCC3)N1N=C2/C(=C/c3ccco3)CCCC2C1c1ccco1 (stereo unspecified) | i
FC(F)(F)c1cccc(/C=N/Nc2nncc3ccccc23)c1 | i
O=c1[nH]c(=S)[nH]nc1-c1ccc(F)c(F)c1 | i
O=S(=O)(Nc1ccc2c(c1)CCC2)c1ccc(F)cc1 | i
Clc1ccc(C2=CC(c3ccc4c(c3)OCO4)n3nc(-c4ccccc4)nc3N2)cc1 (stereo unspecified) | i
Cc1ccc(C(=O)Cn2cnc3sccc3c2=O)s1 | i
CC1CCCC/C1=N\NC(=S)NC1CCCCC1 (stereo unspecified) | i
OC1(c2cccs2)C[N+]2=C(SCC2)N1c1ccccc1 (stereo unspecified) | i
O=[N+]([O-])c1ccc(N/N=C2\CCCCc3ccccc32)cc1 | +
SMILES | PL biosyn Enam
Cc1ccc(C(=NS(=O)(=O)c2ccc(C)cc2)NS(=O)(=O)c2ccc(C)cc2)cc1 | i
C/C(=N\NC(=S)NC1CCCCC1)c1cccs1 | +
O=[N+]([O-])c1cc(C(F)(F)F)cc([N+](=O)[O-])c1N/N=C1/CCCc2ccccc21 | i
O=C(/C=C/c1cccs1)NC1CCCC1 | i
CCCCn1c(=O)[nH][nH]c1=S | i
Fc1ccc(NN=C2c3ccccc3-c3ccccc32)cc1 | +
CC1(C)Oc2ccccc2C2CC(c3ccc(-c4ccccc4)cc3)=NN21 (stereo unspecified) | i
